Assay results: PubChem BioAssay (NCATS)
Results filed as inconclusive are left out. The source made the active and inactive calls. Calls follow the shape of the dose curve; as a rule, active = well fitted inhibition curve with a large enough effect; inconclusive = small, poorly fitted or top-dose-only effect; inactive = flat fitted curve, though single readings scatter.

Key:
Assay in all cases: qHTS profiling for inhibitors of Plasmodium falciparum proliferation (AID 504749); also: nearly all actives have a fitted effect of over 60% in size
Conditions in all cases: P. falciparum in erythrocytes, SYBR Green DNA, 72 h; series mostly up to 28.7 µM
CP266 = system: CP266
Method in brief: (§1)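 In a 72 h erythrocytic culture (37 C, humidified, 5% CO2) at 2.5% hematocrit and 0.3% starting parasitemia, compounds were tested; SYBR Green I in detergent lysis buffer stained parasite DNA overnight.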

CP268 = system: CP268
Method in brief: as §1

CP269 = system: CP269
Method in brief: as §1

CP286 = system: CP286
Method in brief: as §1

CP291 = system: CP291
Method in brief: as §1

CP297 = system: CP297
Method in brief: as §1

CP305 = system: CP305
Method in brief: as §1

CP315 = system: CP315
Method in brief: as §1

CP325 = system: CP325
Method in brief: as §1

CP329 = system: CP329
Method in brief: as §1

CP335 = system: CP335
Method in brief: as §1

DFO2036 = system: DFO2036
Method in brief: as §1

DIV14 = system: DIV14
Method in brief: as §1

DIV17 = system: DIV17
Method in brief: as §1

DIV30 = system: DIV30
Method in brief: as §1

Dd2 = system: Dd2
Method in brief: as §1

ECU = system: ECU
Method in brief: as §1

FAB9 = system: FAB9
Method in brief: as §1

GB4 = system: GB4
Method in brief: as §1

HB3 = system: HB3
Method in brief: as §1

ICS = system: ICS
Method in brief: as §1

JCK = system: JCK
Method in brief: as §1

N140 = system: N140
Method in brief: as §1

P93_24 = system: P93_24
Method in brief: as §1

P94_40 = system: P94_40
Method in brief: as §1

PAD = system: PAD
Method in brief: as §1

PC15 = system: PC15
Method in brief: as §1

PC26 = system: PC26
Method in brief: as §1

PC49 = system: PC49
Method in brief: as §1

SC27B = system: SC27B
Method in brief: as §1

TAB109 = system: TAB109
Method in brief: as §1

TAB113 = system: TAB113
Method in brief: as §1

TAB165 = system: TAB165
Method in brief: as §1

W2 = system: W2
Method in brief: as §1

Measured: Potency

CC(=O)[C@H]1CC[C@H]2C3CC=C4C[C@@H](O)CC[C@]4(C)C3CC[C@]12C (some centres undefined)
inactive: all assays above
